Active and inactive are the calls of the source. How the source made its calls: active means hit-call score of the fitted dose curve at least 0.9, where 1 is the maximum; inactive means score below 0.9.

Read-out in the assay: serum amyloid A (SAA), SAA1 (gene 6288)
Nature of the assay: BSK_CASM3C_SAA: BioMAP Diversity Plus: CASM3C Assay for serum amyloid A (SAA) Biomarker Activity (AID 2283049).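 Further: SAA protein level quantified by ELISA.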 To be noted: primary human coronary artery smooth muscle cells; actives raise or lower the signal.
Turning to `Nc1ccn([C@@H]2O[C@H](CO)[C@@H](O)[C@@H]2O)c(=O)n1`, the outcome was inactive.

For `CCCCCCCCCCCCCCCCOS(=O)(=O)O`, the result was inactive.

Take `CC(C)CCCCCCOC(=O)C1CCCCC1C(=O)OCCCCCCC(C)C` (centres undefined): the outcome was inactive.

On to `O=C(O)[C@H](O)[C@@H](O)C(=O)O`, for which the result was inactive.

As for `O=c1[nH]cnc2c1ncn2[C@H]1CC[C@@H](CO)O1`, the result was inactive.

As for `OCC(CO)(CO)CO`, the outcome was inactive.

In the case of `O=C(O)c1cccc(C(=O)O)c1`, the outcome was inactive.

Take `OC[C@H]1O[C@@H]2O[C@H]3[C@H](O)[C@@H](O)[C@@H](O[C@H]4[C@H](O)[C@@H](O)[C@@H](O[C@H]5[C@H](O)[C@@H](O)[C@@H](O[C@H]6[C@H](O)[C@@H](O)[C@@H](O[C@H]7[C@H](O)[C@@H](O)[C@@H](O[C@H]1[C@H](O)[C@H]2O)O[C@@H]7CO)O[C@@H]6CO)O[C@@H]5CO)O[C@@H]4CO)O[C@@H]3CO`: the result was inactive.

For `CCOC(N)=O`, the result was inactive.

Source of the values: PubChem BioAssay (EPA / NIEHS).
